Compound activity: PubChem, several laboratories
Only some compounds are listed: those with a hit (about 3% of all), similar ones and a draw of the others.
aSyn 5UTR inh = MLPCN primary screen, SNCA 5' untranslated region; alpha-synuclein 5'UTR reporter, inhibitor activity; inhibition, % (tested at 7.5 µM); hit rate 0.82% among 300,000; AID 1813; in the data active = inhibition above about 60%; inconclusive = no clear call, values can overlap the other calls;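 also: H4 neuroglioblastoma cells stably carrying SNCA 5'UTR luciferase fusion; 0% = DMSO wells and 100% = positive control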
IEC-6 cytotox = kills IEC-6 intestinal cells in KLF5 counter-screen; inhibition, % at 5 µM; IEC-6 cytotoxicity, luminescence viability; AID 1825; hit rate 0.78% among 290,000;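 also: 0% = plate median of test compound wells and 100% = cytotoxic reference compound wells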
KLF5 inhibitor = suppresses KLF5 promoter-driven expression | hit rate 0.23% among 290,000 | inhibition, % at 5 µM | DLD-1 KLF5 promoter-luciferase reporter, luminescence;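 active = inhibition above a per-plate limit of that plate's mean compound inhibition plus 3 SD, cut at about 60% in these data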;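 also: 0% = DMSO wells and 100% = LY294002 at 200 µM; higher means less KLF5 promoter-driven luciferase light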
CSC inhib = blocks cancer stem cells; cancer stem cell-like cells viability, luminescence; inhibition, % at 7.5 µM; hit rate 1.1% among 300,000; AID 2717; in the data active = inhibition above about 75%; inconclusive = no clear call, values can overlap the other calls; tested in HMLE shEcad cells
SKKanGAS inh = SKKanGAS growth inhibition. S. pyogenes SKKanGAS, kanamycin growth, BacTiter-Glo, 6 h. inhibition, % at 7.5 µM. hit rate 1.3% among 300,000. AID 1662;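 active = mean replicate score, as percent of positive control median, at least 50; inconclusive = mean below 50 but one replicate at or above 50; inactive = mean and every replicate below 50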;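 also: strain carries kanamycin resistance gene driven by streptokinase promoter and grows in 40 µg/ml kanamycin; loss of luminescence reflects streptokinase promoter inhibition or plain growth inhibition; 0% = median of DMSO wells and 100% = positive control at its reference dose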
IEC-6 cytotox cf = IEC-6 cytotoxicity, confirmation assay | shares compounds with IEC-6 cytotox | IEC-6 rat intestinal epithelial viability, luminescence | inhibition, % at 5 µM | hit rate 63% among 1,900;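 also: 0% = vehicle and 100% = reference cytotoxic drug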
* marks the source's active call; other numbers are inactive results; ? = inconclusive; / = no result shown. Rule as the data show it, unless noted: active = inhibition above about 22%; inactive = the rest.

SMILES | aSyn 5UTR inh | IEC-6 cytotox | KLF5 inhibitor | CSC inhib | SKKanGAS inh | IEC-6 cytotox cf
CCc1nc2sc3c(c2c(=O)n1N)CC(C)(C)OC3 | 24 | 0 | 1 | -6 | -7 | /
Cc1ccc(S(=O)(=O)Nc2ccccc2F)cc1C(=O)NNC(=O)c1ccccc1O | -17 | / | / | 61 | 7 | /
Cc1ccc(Cn2nnnc2CN2CCC(c3nc4ccc(Cl)cc4[nH]3)CC2)cc1 | 78* | 88* | 46 | 18 | 9 | 54*
Cc1ccc2ncnc(Nc3cccc([N+](=O)[O-])c3)c2c1 | -44 | 31* | -33 | 43 | -1 | 63*
N[C@@H](Cc1cc(I)c(Oc2cc(I)c(O)c(I)c2)c(I)c1)C(=O)O | -8 | / | / | 46 | 19 | /
CSCCOC(=O)C1=C(C)NC(=O)NC1c1ccc2c(c1)OCO2 (stereo not given) | 9 | 5 | -8 | -3 | -7 | /
O=C(OCc1cccc(F)c1)c1ccc2c(=O)n3c(nc2c1)CCC3 | -2 | 13 | -1 | -5 | 28 | /
O=S(=O)(c1ccc(Cl)cc1)N1CCC(c2nc3ccccc3[nH]2)CC1 | 76* | 31* | 3 | 18 | 26 | 28*
CCn1ncc(C2=NOC(C(=O)NCc3ccc(Cl)cc3)C2)c1C (stereo not given) | 1 | 83* | 54 | 57 | 5 | 51*
O=C(Nc1ccc(S(=O)(=O)N2CCCCCC2)cc1)c1[nH]ncc1[N+](=O)[O-] | 86* | 29* | -1 | 52 | 5 | 7
CCC(CC)c1nnc(NC(=O)c2ccc3ccccc3n2)s1 | -86 | 35* | 2 | 17 | 79* | 3
O=C(CN(Cc1cccs1)C(=O)CNS(=O)(=O)c1ccccc1)NC1CCCC1 | -13 | 0 | -19 | -15 | 1 | /
CCn1c(=O)c2cc(C(=O)NCCCOC)sc2c2ccccc21 | -85 | 22* | -34 | 31 | -1 | 13
CCOc1ccc(/C=C/C(=O)c2cc(Br)ccc(=O)c2O)cc1 | / | -5 | -12 | 46 | / | /
Cc1ccc(NC(=O)c2nc(S(=O)(=O)Cc3ccccc3)ncc2Cl)cc1 | 36 | 97* | 13 | 104* | 15 | 19
c1ccc2nc3c(nc2c1)c1ccccc1n3CCN1CCOCC1 | -80 | 23* | -111 | -1 | 6 | 10
COc1cc(CCC(=O)Nc2nnc(C)s2)cc(OC)c1OC | -53 | 48* | 46 | 53 | -2 | 35*
CC(C)Cc1nc2oc3c(NCCCN4CCOCC4)ncnc3c2c2c1CCC2 | 13 | -3 | -27 | 44 | 17 | /
NS(=O)(=O)c1cccc(NC(=O)COC(=O)c2ccccc2C(=O)c2ccccc2)c1 | / | / | / | -15 | / | /
CCOC(=O)c1nc(NNC(=O)c2ccc([N+](=O)[O-])cc2)sc1C | 62* | 38* | 53 | 65 | 15 | 21
CN(C)CCNC(=O)c1cc2c(s1)-c1ccc(Cl)cc1SC2 | 100* | 101* | -43 | 102* | 13 | 28*
CC1(C)NC(=O)N(CC(=O)OCC(=O)Nc2cc(S(=O)(=O)N3CCCCCC3)ccc2Cl)C1=O | 22 | 0 | -22 | -14 | 4 | /
Nc1nc(CCl)nc(N(c2ccccc2)c2ccccc2)n1 | 8 | 90* | -9 | 3 | -3 | 11
Cc1ccc(C(=O)OCn2ncc(Cl)c(Cl)c2=O)cc1 | 43 | 44* | 8 | / | 7 | 56*
Cc1cc(CN(C)C(=O)c2ccc(OC3CCN(CCc4ccccc4)CC3)cc2)on1 | -11 | -8 | -19 | 3 | -2 | /
SMILES | aSyn 5UTR inh | IEC-6 cytotox | KLF5 inhibitor | CSC inhib | SKKanGAS inh | IEC-6 cytotox cf
Cc1cc(C)cc(C(=O)N2CC(=O)Nc3ccccc32)c1 | 110* | 89* | 48 | 51 | -2 | 57*
O=C(NCc1ccco1)C1CCCN1C(=O)Nc1ccccc1Cl (stereo not given) | -28 | -2 | -37 | 5 | -16 | /
Cc1ccccc1CS(=O)(=O)c1ncc(Cl)c(C(=O)Nc2ccc(F)cc2)n1 | 64* | 61* | 9 | 98* | -12 | 10
Cc1ccc(C)c(NC(=S)Nc2cccc3cnccc23)c1 | 6 | 9 | -16 | 10 | 12 | /
CCc1ccc(-c2nc(NC(=S)NC(=O)c3cccs3)sc2C)cc1 | -36 | -1 | 2 | -6 | 4 | /
C=C(C)C(=O)Nc1cccc(C2=NOC3(C2)C[C@H](C(N)=O)N(C(=O)/C=C/C)C3)c1 (stereo not given in full) | 14 | / | / | -12 | -3 | /
CCC(=O)Nc1cccc(-c2cc3ccccc3oc2=O)c1 | -58 | 7 | -26 | / | -4 | /
Cc1ccccc1C=Nc1ccccc1C(N)=O | -15 | 23* | 23 | -5 | -1 | 8
